The panel holds about 83,000 compounds, 20% with a hit somewhere; the sample as a whole holds those more often.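 Compound tested at a single concentration for 48 hours in 96-well plates; a percent growth value below 10 was scored as active.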 Values without a mark were called inactive. The source made the active and inactive calls.
Key:
Test in all cases: NCI-60 one-dose screen, 48 h (100 = growth as untreated, 0 = no growth, -100 = all killed)
SK-MEL-2 melanoma = conditions: 10 µM unless noted
EKVX NSCLC = conditions: 10 µM
SN12C renal = conditions: 10 µM unless noted
UO-31 renal = conditions: 10 µM unless noted
TK-10 renal = conditions: 10 µM unless noted
ACHN renal = conditions: 10 µM unless noted
CAKI-1 renal = conditions: 10 µM unless noted
CCRF-CEM leukemia = conditions: 10 µM
MOLT-4 leukemia = conditions: 10 µM unless noted
A498 renal = conditions: 10 µM unless noted

SMILES	growth (SK-MEL-2 melanoma)	growth (EKVX NSCLC)	growth (SN12C renal)	growth (UO-31 renal)	growth (TK-10 renal)	growth (ACHN renal)	growth (CAKI-1 renal)	growth (CCRF-CEM leukemia)	growth (MOLT-4 leukemia)	growth (A498 renal)
O=C(N/N=C/c1ccccc1Cl)c1cccc2ccccc12	108%	99.6%	94.9%	91.5%	113%	105%	96.8%	88.3%	112%	
N=C(N)c1ccc(-c2ccc(-c3ccc(F)cc3)s2)cc1	-62.1% (active)	-91.4% (active)	-71.2% (active)	-88.4% (active)	-79.9% (active)	-91.8% (active)	-95.1% (active)	-62% (active)	-58.8% (active)	
CCS(=O)(=O)OCCO[C@H]1Cc2cc3ccc(=O)oc3cc2OC1(C)C	96.8%	107%	107%	86.9%	102%	107%	95%	115%	107%	102%
O=C1C(Cl)=C(SC2=NCCN2)C(=O)c2ccccc21	66.7%	94.4%	74%	48.3%	173%	83.5%	93.9%	61.7%	68.9%	119%
c1ccc2[nH]c(-c3ccc(OCCCCCOc4ccc(-c5nc6ccccc6[nH]5)cc4)cc3)nc2c1	64%	87%	19.8%	78%	-50.9% (active)	35.5%	94.1%	-87.9% (active)	-19.1% (active)	
O=C(N/N=C/c1coc2ccccc2c1=O)c1cc2oc(-c3ccccc3)cc2[nH]1	75.4%	90.5%	120%	86.2%	143%	106%	95.3%	103%	55.9%	
Cc1nc2c(nnn2-c2ccccc2)c2nc(-c3ccccc3)oc(=O)c12	108%	99.3%	103%	86.5%	104%	105%	93.8%	111%	112%	98.6%
CC1C(=O)CCCC1=O	99%	110%	95.6%	86.7%	102%	104%	100%	92.1%	95.1%	138%
N#Cc1c(N)nc(Nc2nc3ccccc3[nH]2)nc1-c1ccc(Cl)cc1	114%	109%	111%	82.8%	109%	101%	86.9%	95.9%	84.7%	
CC1=C(C)C(=O)C(C(C)C2=C(C)C(=O)C(C)=C(C)C2=O)=C(C)C1=O	97.8%	61.7%	120%	83.8%	75.7%	110%	142%		32.9%	84.6%
CC(C)(C)C(=O)CCCCCCCC/C=C/CCCC(O)c1ccco1 (stereo not given)	105%	102%	110%	98.3%	105%	120%	110%	-44.3% (active)	76.1%	109%
O=C1c2ccccc2CCc2ccccc21	102%	89.4%	96.7%	84%	99.3%	102%	90.5%	91.8%		
COc1ccc(Cn2cc3c(c2-c2ccccc2)CCc2cnoc2-3)cc1OC	48%	46.5%	49.5%	35.3%	70.4%	57.7%	18.9%	17.1%		
COc1cccc2c1n([O-])c1cccc(OC)c1[n+]2=O	71.5%	45.6%	83.3%	60.6%	59.8%	72.3%	304%		26.3%	106%
O=C(/C=C\c1ccccc1Cl)c1ccccc1	128%	96.4%	102%	71.5%	111%	92.5%	90.8%	-16.3% (active)	91.8%	
COc1ccc(CNCCCN2C(=O)c3ccc4c5c(ccc(c35)C2=O)C(=O)N(CCCNCc2ccc(OC)c(OC)c2OC)C4=O)c(OC)c1OC	-88.4% (active)	-77.2% (active)	-90.8% (active)	-91.5% (active)	-84.7% (active)	-90.3% (active)	-52.5% (active)	-34% (active)	-43.9% (active)	
COc1ccc(C(O)(c2ccccc2)C(C(=O)O)c2ccccc2)cc1 (stereo not given)	104%	111%	100%	81.6%	105%	106%	102%	102%	102%	
N#CCCCCCCCCCCC#N	108%	97%	105%	92.9%	92.4%	107%	95.2%	97.5%	105%	
O=C(N/N=C/c1cc(Cl)ccc1O)C(=O)N/N=C/c1cc(Cl)ccc1O	109%	69.2%	79.5%	48.2%	76.3%	53.4%	37.2%	39.7%	55.9%	81.3%
O=C(Nc1ccccc1)Nc1ccc(Nc2ncnc3sc4c(c23)CCCC4)cc1	114%	102%	99.3%	71.6%	124%	101%	100%	92.4%	89.5%	
COc1cc2ncnc(-n3ncc4cc(NC(=O)Nc5ccc(Cl)c(C)c5)ccc43)c2cc1OC	92.5%	97.7%	98.8%	100%	95.9%	103%	92.7%		84%	101%
Oc1ccc2ccccc2c1/C=N\Nc1ccccn1	19.3%	-6.82% (active)	22.4%	-24.7% (active)	58.3%	6.56% (active)	-26.4% (active)	8.91% (active)		
O=c1c(N=Nc2nccs2)c(-c2ccccc2)[nH]n1-c1nc(-c2ccccc2)cs1	22.8%	53.1%	35%	36.4%	45.6%	35.4%	35.6%	25.5%	30.3%	
CC(=O)Nc1nc(C)c(C(=O)NNC(=O)Nc2ccccc2)s1	29.9%	153%	92.3%	77.7%	159%	93.3%	140%	79.8%		
C/C=C(/C)C(=O)OC1C=C(CO)C(=O)C(OC(=O)C(C)(O)C(C)Cl)C1C(C)C (stereo not given)	-23.5% (active)	-15% (active)	-35.4% (active)	-96.5% (active)	-17.4% (active)	-96.7% (active)	-44.5% (active)	1.18% (active)	0.566% (active)	-74.6% (active)
C=C[C@]1(C)C=C2C(=O)[C@@]3(O)OC[C@@]4(CCCC(C)(C)C43O)C2(O)C(O)C1 (stereo not given in full)	-0.387% (active)	91.2%	93.2%	33.8%	-68.2% (active)	3.59% (active)	10.8%		78%	99.4%
COc1ccc2c(c1)/C(=C/c1c(-c3cc(OC)c(OC)c(OC)c3)nc3sccn13)C(=O)N2	98.6%	94.3%	105%	77.8%	102%	100%	67.3%		-61.2% (active)	65.3%
Cc1ccc(OCCn2ccc(=O)n(CCOc3ccc(Cl)cc3C(=O)c3cc(C)cc(C)c3)c2=O)cc1	41.2%	47%	62%	41.8%	61.7%	60.6%	47.6%		19.2%	33.7%
NC(=O)CC(NC(=O)COc1ccc(Cl)cc1Cl)C(=O)O (stereo not given)	104%	111%	101%	95.6%	103%	109%	101%	105%	104%	88%

Source: PubChem BioAssay (NCI)
